These results are taken from PubChem BioAssay (NCATS).

Inconclusive results are not listed. Entries that show only a call come without a potency. Unmarked numbers belong to inactive results. Activity calls are given as the source filed them. Calls follow the shape of the dose curve; as a rule, active = well fitted curve in the direction sought with a large enough effect; inconclusive = small, poorly fitted or top-dose-only effect, or another doubt; inactive = no such curve, though single readings can be large; an effect the other way counts as inactive or inconclusive.

A short description of assay [1]: P-glycoprotein substrates identified in KB-8-5-11 adenocarcinoma cell line, qHTS therapeutic library screen (AID 1346987). Also: nearly all actives have a fitted effect of over 65% in size. As to activity change, negative = cytotoxicity: series mostly up to about 44 µM. The gist of the method:
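P-gp-mediated resistance screen: KB-8-5-11 cells treated 72 h with compounds in dose-response. CellTiter-Glo viability.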

In a further assay the target is Furin (Homo sapiens) (UniProt P09958). Kind of assay: Furin counterscreen qHTS for Zika virus inhibitors (AID 1347149). Also: nearly all actives have a fitted effect of over 70% in size. The method in brief: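 Fluorogenic cleavage of BOC-RVRR-AMC (2 microM final, Km ~15 µM) was monitored (ex 340, em 450 nm) at 37C after 15 min RT preincubation of 5 nM furin with compounds in HEPES pH 7.0 buffer with CaCl2 and Triton X-100. Percent inhibition was fitted to a 4-parameter Hill curve.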
For orientation: Counterscreens check selectivity or assay interference.

Assay [2] relates to Zika virus NS2B-NS3 protease (linked construct). Kind of assay: Confirmatory screen NINDS AMC qHTS for Zika virus inhibitors (AID 1347152). Also: nearly all actives have a fitted effect of over 70% in size. The method in brief: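 In this dose-response qHTS, AMC release from 10 microM Bz-Nle-KRR-AMC by 1 nM linked protease is measured over 15 minutes (about 20% conversion) at pH 8.0. Percent inhibition is fitted to a 4-parameter Hill curve.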
(In qHTS, concentration-response curves come from the screen itself.)

The subject of assay [3] is Zika virus NS2B-NS3 protease (unlinked complex). Description: Confirmatory screen GU AMC qHTS for Zika virus inhibitors (AID 1347153).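 Also: enzyme at 25 nM with substrate at 10 µM below its Km of 18.3 µM; nearly all actives have a fitted effect of over 70% in size.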 The conditions noted are these: Recombinant NS2B-NS3 protease, AMC substrate fluorescence. The gist of the method:
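Noncovalent NS2B hydrophilic domain/NS3 protease complex (25 nM) in 10 mM Tris-HCl pH 8.0, 0.01% Tween 20 was preincubated 15 min at room temperature with compounds. Then 10 µM AMC substrate (Km 18.3 µM) was added; fluorescence was read over 15 min and fitted to a 4-parameter Hill equation.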
Potency is read from the fitted curve at half-maximal effect.

Chain of Furin (Homo sapiens) (P09958 whole entry, looked up): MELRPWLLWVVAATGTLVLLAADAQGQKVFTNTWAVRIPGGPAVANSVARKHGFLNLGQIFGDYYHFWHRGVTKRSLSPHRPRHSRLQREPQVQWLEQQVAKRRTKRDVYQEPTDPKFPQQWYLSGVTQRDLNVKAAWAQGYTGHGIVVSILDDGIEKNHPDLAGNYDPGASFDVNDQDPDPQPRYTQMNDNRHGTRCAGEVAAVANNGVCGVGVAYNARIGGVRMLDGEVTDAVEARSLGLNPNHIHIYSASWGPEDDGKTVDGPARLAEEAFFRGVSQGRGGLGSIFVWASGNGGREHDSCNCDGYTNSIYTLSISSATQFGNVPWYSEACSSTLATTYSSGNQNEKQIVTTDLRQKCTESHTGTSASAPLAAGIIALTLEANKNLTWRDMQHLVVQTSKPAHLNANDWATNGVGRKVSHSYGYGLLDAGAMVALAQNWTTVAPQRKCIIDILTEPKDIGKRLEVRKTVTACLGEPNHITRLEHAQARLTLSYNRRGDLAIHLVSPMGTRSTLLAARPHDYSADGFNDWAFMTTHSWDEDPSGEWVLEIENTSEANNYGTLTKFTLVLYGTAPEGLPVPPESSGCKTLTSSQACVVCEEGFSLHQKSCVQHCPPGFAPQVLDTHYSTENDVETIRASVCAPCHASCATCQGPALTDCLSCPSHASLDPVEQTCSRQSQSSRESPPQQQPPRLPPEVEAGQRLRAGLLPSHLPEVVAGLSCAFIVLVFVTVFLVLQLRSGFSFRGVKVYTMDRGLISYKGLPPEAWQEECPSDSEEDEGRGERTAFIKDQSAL

Take `CCCN1CCC=C(c2cc(-c3ccc(C)cc3)no2)C1`: in assay [1], the Potency result is “inactive”.
As for `O=C(Nc1nnc(-c2ccc3c(c2)OCCO3)o1)C1CCCCC1`, the Potency entry in assay [1] is “inactive”.
In the case of `COc1ccc(S(=O)(=O)Nc2cc(Cl)cc(Cl)c2OC)cc1N1CCNCC1`, in assay [1], the Potency entry was “inactive”.
Regarding `CCOC(=O)Cc1cccc(-c2cc(CCCCCCc3ccc(O[C@H]4O[C@H](COC(C)=O)[C@@H](OC(C)=O)[C@H](OC(C)=O)[C@@H]4OC(C)=O)c(-c4cccc(CC(=O)OCC)c4)c3)ccc2O[C@H]2O[C@H](COC(C)=O)[C@@H](OC(C)=O)[C@H](OC(C)=O)[C@@H]2OC(C)=O)c1`, in assay [1], the Potency entry is “inactive”.
`COc1cc(C(=O)NC(=S)Nc2cccc(NC(=O)c3ccccc3)c2)cc(OC)c1OC`: in assay [1], the Potency entry is “inactive”.
`CNC[C@@H]1CC[C@@H](N)[C@@H](O[C@H]2[C@H](O)[C@@H](O[C@H]3OC[C@](C)(O)[C@H](NC)[C@H]3O)[C@H](N)C[C@@H]2N)O1`: the Potency result in assay [1] is “inactive”.
Turning to `COc1cc([C@@H]2c3cc4c(cc3C(O[C@@H]3O[C@@H]5COC(c6cccs6)O[C@H]5[C@H](O)[C@H]3O)C3COC(=O)[C@@H]32)OCO4)cc(OC)c1O` (stereo partly drawn), in assay [1], the Potency entry is “inactive”.
On to `O=C(NCC(=O)N1CCCC1)Nc1ccc2cnccc2c1`, for which the Potency result in assay [1] is “inactive”.
The same measure, in the same setting: then `C=C(C)[C@@H]1CC=C(COC(=O)NC(=O)c2ncn3c(=O)n(C)nnc23)CC1`, with “inactive”.
On to `CC[C@H]1CN(c2nc(N)c(C(N)=O)nc2Cl)CCN1C1CCN(Cc2ccc(Cl)cc2)CC1`, for which the Potency entry in assay [1] is “inactive”.
As to `Cc1cc(C(=O)Nc2cc(Nc3ccc4c(/C=C/c5ccccn5)n[nH]c4c3)ccc2F)n(C)n1`, the Potency in assay [1] was 18.4 µM (active).
In the case of `COc1cc(O)cc(/C=C/c2cccc(O)c2)c1`, the Potency result in assay [1] is “inactive”.
`C/C=C(/C)C(=O)OC1CC(C)(C)CC2C3=CCC4C5(C)CCC(O[C@@H]6O[C@H](C(=O)O)[C@@H](O)[C@H](O)[C@H]6O[C@@H]6O[C@H](CO)[C@H](O)[C@H](O[C@@H]7OC[C@H](O)[C@H](O)[C@H]7O[C@@H]7O[C@H](CO)[C@@H](O)[C@H](O)[C@H]7O)[C@H]6O)C(C)(C)C5CCC4(C)C3(C)C(O)C(O)C12CO` (stereo partly drawn): the activity change, negative = cytotoxicity in assay [1] is -17.3% [at 9.29 µM].
`Cc1ccc(C)c(NS(=O)(=O)c2cc(C(=O)Nc3ccccc3-c3ccccc3)ccc2C)c1`: the Potency in assay [1] was 16.4 µM (active).
The same measure, in the same setting: then `c1ccc(-c2cnn3cc(-c4ccc(OCCN5CCOCC5)cc4)cnc23)cc1`, with 1.64 µM (active); and `C=CC1(C)CC(O)C(C(=C)C(=O)OC)C(O)C1C(=C)CO` (stereo not drawn), with “inactive”; and `CCCCc1ccc(NS(=O)(=O)c2ccc(F)cc2)cc1`, with “inactive”.
On the same count and under the same terms, then `CCCC(CCC)C(N)=O`, with “inactive”; and `C=C(C)[C@@H]1CC[C@]2(C(=O)O)CC[C@]3(C(=O)O)[C@H](CCC4[C@@]5(C)CCC(=O)C(C)(C)C5CC[C@]43C)C12` (stereo partly drawn), with “inactive”; and `CC[C@@H](C)Nc1cc(C(=O)NC2CC3CCC(C2)N3c2ccc(C(=O)C3CC3)cn2)c(C)cc1C(N)=O` (stereo partly drawn), with 0.13 µM (active).
Still for that read-out and setting: for `C=C[C@@]12COC(=O)C(=C)[C@@H]1[C@@H](O)[C@H](C(=C)C(=O)OC)[C@@H](O)C2` the value was “inactive”; for `CC[C@H]1OC(=O)[C@H](C)[C@@H](O[C@H]2C[C@@](C)(OC)[C@@H](O)[C@H](C)O2)[C@H](C)[C@@H](O[C@@H]2O[C@H](C)C[C@H](N(C)C)[C@H]2O)[C@](C)(O)C[C@@H](C)[C@@H]2N[C@@H](COCCOC)O[C@@H]([C@H]2C)[C@]1(C)O`, “inactive”; for `O=C(Nc1ccc(C(O)(C(F)(F)F)C(F)(F)F)cc1)c1ccc(C(F)(F)F)cc1`, 18.4 µM (active).
As for `COc1cc2nc(N3CCN(C(=O)COc4c(OC)cccc4C(C)C)CC3)nc(N)c2cc1OC`, the Potency result in assay [1] was “inactive”.
Turning to `CC1(C)S[C@@H]2[C@H](NC(=O)[C@H](N)c3ccccc3)C(=O)N2[C@H]1C(=O)OCOC(=O)[C@@H]1N2C(=O)C[C@H]2S(=O)(=O)C1(C)C`, the Potency result in assay [1] was “inactive”.
`C=C1C(=O)O[C@@H]2[C@H]1CC(=O)[C@H](C)[C@@](O)(C(=O)/C=C/C)[C@H]2OC(=O)C(C)CC` (stereo partly drawn): the Potency in assay [1] was 5.7 µM (active).
Take `O=S(=O)(O)Oc1ccc(C(c2ccc(OS(=O)(=O)O)cc2)c2ccccn2)cc1`: in assay [1], the Potency result is “inactive”.
Same read-out and setting: for `CC1(C=O)CCCC2(C)C1CCC13CC(CO)C(CCC12)C3` (stereo not drawn) the value was “inactive”.
`CC(C)(S)C(=O)N[C@@H](CS)C(=O)O`: the Potency result in assay [1] is “inactive”.
Regarding `O=C(O)[C@@H](O)[C@H](O)[C@H](O)[C@@H](O)C(=O)O` (tested in a mixture with another compound), the Potency entry in assay [1] is “inactive”.
Still for that read-out and setting: then `CC#CCC(C)[C@H](O)/C=C/[C@@H]1[C@H]2c3cccc(CCCC(=O)O)c3O[C@H]2C[C@H]1O` (stereo partly drawn), with “inactive”; and `CCCN(CCc1ccsc1)C1CCc2c(O)cccc2C1` (stereo not drawn), with “inactive”.
As to `CCc1cc2c(cc1CC)CC(NCC(O)c1ccc(O)c3[nH]c(=O)ccc13)C2` (stereo not drawn), the Potency result in assay [1] is “inactive”.
On the same count and under the same terms, for `C/C=C(\C)C(=O)OC1C[C@@]2(COC(C)=O)O[C@H]2/C=C\[C@@]2(C)O[C@@H]2[C@H]2OC(=O)C(COC(C)=O)=C12` (stereo partly drawn) the value was “inactive”; for `CCC(C)C(=O)OC1C(C)C2(O)C(C=C(CO)CC3(O)C(=O)C(C)=CC32)C2C(C)(C)C12OC(=O)C(C)C` (stereo not drawn), “inactive”.
As to `CC1CCCC[C@H]2C(=O)C=C[C@H](O)[C@@H]2CC(=O)O1` (stereo partly drawn), the Potency in assay [1] is 7.31 µM (active).
On the same count and under the same terms, then `CC(C)CCNC(=O)[C@H](CC(C)C)NC(=O)[C@H]1O[C@@H]1C(=O)O`, with “inactive”; and `Cc1cc(OCCCS(C)(=O)=O)cc(C)c1-c1cccc(COc2ccc3c(c2)OCC3CC(=O)O)c1` (stereo not drawn), with “inactive”; and `C=C1CCCC2(C)CCC(C(C)(C)OC3OC(C)C(O)C(O)C3OC(=O)/C(C)=C\C)CC12` (stereo not drawn), with “inactive”.
Turning to `O=C(Nc1ccc(-c2ccc(Cl)c(Cl)c2)cc1)C1=C(O)c2ccccc2S(=O)(=O)N1`, the Potency entry (in assay [1]; in the assay with Furin (Homo sapiens)) was “inactive” in each case. Besides, the Potency in assay [2] is 49.4 µM (active); in assay [3] it was 44.1 µM (active).
As for `CCCn1ncc(CN2CCCC(C(=O)c3cccc(OC(C)C)c3)C2)c1C` (stereo not drawn), the Potency entry in assay [1] is “inactive”.
For `Cc1noc(-c2ccc(-c3ccc(CC(=O)O)cc3)cc2)c1NC(=O)O[C@H](C)c1ccccc1Cl`, the Potency entry in assay [1] was “inactive”. Besides, the Potency is 69.8 µM (active) in the assay with Furin (Homo sapiens), 44.1 µM (active) in assay [2] and 31.2 µM (active) in assay [3].
